# Assay: reversal of MRP1-mediated doxorubicin resistance, pilot screen, H69AR cells, doxorubicin co-treatment (AID 601)
# Conditions: H69AR cells + 2 uM doxorubicin, CellTiter-Glo, 72 h; measured here: viability with 2 uM doxorubicin; at 10 µM; stronger effect = lower value
row,Compound,viability [%]
1,CCOc1ccc(OCc2ccc(C(=O)Nc3cccc(C)n3)o2)cc1,87.3
2,CCOC(=O)N1CCC(NC(=O)CSCc2nc(-c3cccc(OC)c3)oc2C)CC1,103
3,Cn1c(=O)cc(OCC(=O)N2CCN(c3cccc(C(F)(F)F)c3)CC2)c2ccccc21,85.3
4,CCCCOc1ccc(CSc2n[nH]c(C)n2)cc1,89.7
5,CS(=O)(=O)N(CC(=O)NCc1ccccn1)c1ccc2c(c1)OCCO2,87.9
6,CCOC(=O)CSc1nnc([C@H](C)NC(=O)OC(C)(C)C)o1,85.7
7,CCSc1nnc2c(n1)OC=Nc1ccc(Br)cc1-2,86.7
8,COc1ccccc1Nc1nc2ccccc2[nH]1,83.4
9,Cc1oc(-c2ccccc2Cl)nc1CSCC(=O)N1CCCC1,85
10,CNC(=O)Nc1cccc(C(F)(F)F)c1,100
11,CCOC(=O)N1CCN(c2c(NCCN(C)Cc3ccccc3)c(=O)c2=O)CC1,92.9
12,CCOc1ncccc1C(=O)OCC(=O)N1CC(=O)Nc2ccccc21,97.7
13,Cn1c(=O)c2c(-c3ccccc3)n(CCCN3CCOCC3)cc2n(C)c1=O,71.9
14,COc1cccc(NC(=O)N2CCN(c3cccc(C)c3C)CC2)c1,87.4
15,CCCCC(=O)NCCNc1nc2c(c(=O)n(C)c(=O)n2C)n1Cc1ccccc1,98.7
16,COc1ccc(S(=O)(=O)Nc2ccc(S(=O)(=O)N3CCCCC3)cc2)cc1OC,94.9
17,COc1ccc(CN2CC(C(=O)NCc3ccccn3)CC2=O)cc1 (centres undefined),95.1
18,CC(C)(C)NC(=O)Cn1nnc(-c2cccs2)n1,79.1
19,COCCn1nnnc1CN(Cc1cccnc1)Cc1cc2cc(OC)ccc2[nH]c1=O,79.5
